FXN GAA850 act: increases GAA850 frataxin promoter reporter activity | HEK293 lucGAA850 FXN promoter luciferase reporter, 24 h; percent of 10 µM SAHA response | activation, % at 6 µM | 360,000 compounds, 0.56% hits | AID 540364;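 active = activation above the average of all compounds screened plus 3 SD, cutoff fixed separately per campaign, cut at about 7.5% in these data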;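 note: 0% = DMSO wells and 100% = 10 µM SAHA wells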
AHR activator: human AHR activation | AHR-responsive luciferase reporter cells, luminescence | P35869 | activation, % at 5 µM | 320,000 compounds, 2.5% hits; in the data active = activation above about 47%;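 note: 0% = vehicle wells and 100% = reference agonist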
Target sequence (P35869 whole entry, looked up): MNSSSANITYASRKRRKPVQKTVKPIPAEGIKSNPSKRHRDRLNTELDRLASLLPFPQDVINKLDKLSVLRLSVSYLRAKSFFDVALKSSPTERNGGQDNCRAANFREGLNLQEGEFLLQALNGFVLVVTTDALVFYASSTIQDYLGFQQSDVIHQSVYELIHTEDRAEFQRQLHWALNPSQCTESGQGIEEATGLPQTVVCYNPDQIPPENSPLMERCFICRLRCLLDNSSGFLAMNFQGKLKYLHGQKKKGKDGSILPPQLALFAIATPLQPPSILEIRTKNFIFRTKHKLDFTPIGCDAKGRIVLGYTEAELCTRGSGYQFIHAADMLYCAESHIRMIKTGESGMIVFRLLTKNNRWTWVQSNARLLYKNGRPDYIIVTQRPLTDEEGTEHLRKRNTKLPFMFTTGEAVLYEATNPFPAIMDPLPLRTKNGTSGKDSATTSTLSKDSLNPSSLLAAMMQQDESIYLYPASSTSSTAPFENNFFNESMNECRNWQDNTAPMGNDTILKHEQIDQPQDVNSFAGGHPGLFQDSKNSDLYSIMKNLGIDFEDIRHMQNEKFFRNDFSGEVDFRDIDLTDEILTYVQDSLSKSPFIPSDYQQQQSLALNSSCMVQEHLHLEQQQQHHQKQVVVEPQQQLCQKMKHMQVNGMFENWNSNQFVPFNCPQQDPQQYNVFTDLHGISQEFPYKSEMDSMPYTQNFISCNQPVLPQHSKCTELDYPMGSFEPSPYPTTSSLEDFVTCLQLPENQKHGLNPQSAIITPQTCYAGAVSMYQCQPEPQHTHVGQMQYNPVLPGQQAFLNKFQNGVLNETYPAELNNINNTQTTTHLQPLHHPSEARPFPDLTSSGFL
HSF1 activator: increases HSF-1 driven luciferase reporter signal; activation, % at 9 µM; 300,000 compounds, 1.7% hits; AID 504408; NIH3T3-HGL HSF-1 luciferase reporter, MG132, 8 h; 100% = twice DMSO control signal;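 active = mean replicate activation of at least 50% with a set share of replicates each reaching 50%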;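 note: 0% = median of the neutral control wells and 100% = twice that signal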
HSF1 inh: HSF1 inhibition; activity change, negative = inhibition, % at 7.5 µM (by protocol); AID 2098; 300,000 compounds, 0.77% hits; NIH3T3-HGL HSE-luciferase, MG132-induced, luminescence 8 h; hits give low values;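 active = more than half of replicate wells show activity change below -50%, luminescence cut by over half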;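 note: luciferase reports HSF-1 transcriptional activity via heat shock element; 0% = median of DMSO wells and -100% = zero luminescence signal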
AHR act confirm: human AHR activation, confirmation; shares compounds with AHR activator; human cells, AHR-responsive luciferase reporter, luminescence; activation, % at 9 µM; 2,300 compounds, 87% hits; in the data active = activation above about 49%;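 note: HepG2 hepatoma cells carrying a DRE-driven firefly luciferase reporter; 0% = vehicle wells and 100% = reference agonist wells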
PXR counter: counter-screen for AHR activators: human PXR activators; shares compounds with AHR activator; cell-based PXR reporter, luciferase luminescence; activation, % at 11.6 µM; 2,300 compounds, 88% hits; AID 434939; in the data active = activation above about 11%;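 note: human hepatoma DPX-2 cells expressing full-length human PXR; 0% = DMSO and 100% = reference agonist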
The depositor's hits bear a star; ? = inconclusive; nt = no result given. Most compounds without a hit are left out; they make up all but 4.6% or so of the library.

SMILES	FXN GAA850 act	AHR activator	HSF1 activator	HSF1 inh	AHR act confirm	PXR counter
CC(=O)Oc1ccc(N2C(=O)c3cccc4c([N+](=O)[O-])ccc(c34)C2=O)cc1	-1	-5	3	-4	nt	nt
Nc1ccc(N=Nc2ccccc2)c(N)n1	3	3	10	11	nt	nt
O=C(CCNC(=O)c1ccccc1Cl)NN1C(=O)NC2(CCCCC2)C1=O	1	1	-8	0	nt	nt
CC(SC1=NCCS1)C(=O)Nc1nnc(-c2ccc(Cl)cc2)s1 (stereo unspecified)	1	6	-10	2	nt	nt
O=C(Nc1cc(F)c(Br)cc1F)c1ccc(Cl)cc1	3	83*	26	13	98*	31*
O=C1NC(c2ccc(Br)cc2)Nc2ccccc21 (stereo unspecified)	-3	80*	38	23	62*	22*
Nc1c(C(=O)c2ccc(F)cc2)oc2ccccc12	5	92*	3	1	156*	16*
N#Cc1cccc2c1-c1ccccc1/C2=N/NC(N)=S	2	139*	4	-3	117*	44*
Cc1cc(C(=O)Nc2cccc3cccnc23)ccc1[N+](=O)[O-]	3	27	45	23	nt	nt
N#C/C(=C/c1ccccc1)c1nn(CCO)c(N)c1C#N	2	120*	14	-6	91*	nt
COc1ccc(C)cc1S(=O)(=O)Nc1cc(Cl)ccc1Cl	-1	23	7	0	nt	nt
CCCn1c(CNc2ccc(Br)cc2)nc2ccccc21	4	101*	19	19	93*	51*
O=C(Cc1cccs1)NCCCc1ccccc1	2	2	-7	-8	nt	nt
CCc1c(C)nc2ccc(Br)cc2c1Cl	1	1	7	5	nt	nt
c1ccc(C2Nc3ccccc3-c3nc4ccccc4n32)nc1 (stereo unspecified)	0	80*	33	22	88*	114*
O=C(COC(=O)c1ccc(Br)cc1)NCCc1ccccc1	1	3	-12	-6	nt	nt
[O-]/[N+](=C\c1ccncc1)c1ccc(Br)cc1	7	123*	117*	78	130*	16*
O=C1c2ccccc2C(=O)N1CCCc1c[nH]c2ccccc12	3	-5	32	26	nt	nt
COCCCNc1nc(-c2ccc(Cl)cc2)nc2ccccc12	5	98*	-14	-9	91*	30*
Cc1c(C(=O)NCc2ccccn2)oc2c(Cl)cccc12	3	87*	nt	nt	132*	50*
Cc1cc(C)n(-c2cc(N3CCN(S(=O)(=O)c4ccc(C)c(C)c4)CC3)ccc2[N+](=O)[O-])n1	-1	4	18	10	nt	nt
COc1cc(Cl)c(C)cc1NC(=O)c1ccccc1NC(=O)CN1CCOCC1	0	101*	13	2	103*	92*
COc1ccc2nc(C)cc(N/N=C/c3ccc(F)cc3)c2c1	-14	80*	-7	12	69*	nt
O=C(Nc1ccc(F)c(F)c1)c1oc2ccccc2c1NC(=O)C1CCCO1 (stereo unspecified)	3	81*	nt	nt	135*	24*
Cc1nc(SCC(=O)N(C)Cc2ccco2)c2c(C)c(C)sc2n1	4	92*	0	-1	55*	182*
SMILES	FXN GAA850 act	AHR activator	HSF1 activator	HSF1 inh	AHR act confirm	PXR counter
CC1=Nc2cc(C(=O)NCC3CCCO3)ccc2Sc2ccc(C)cc21 (stereo unspecified)	-3	1	11	12	nt	nt
Cc1nn(Cc2ccccc2)c(C)c1CNC(=O)CN=C1NS(=O)(=O)c2ccccc21	0	nt	nt	nt	nt	nt
CC(=O)NC(C)c1nc2ccccc2n1CC(=O)N1C(C)CCCC1C (stereo unspecified)	3	0	-18	0	nt	nt
COc1cc(OC)cc(-c2nc3ccccc3s2)c1	3	90*	?	43	107*	11*
COc1cc(NC(=O)c2cc(CC(C)C)on2)c(OC)cc1Cl	1	91*	-26	-4	86*	15*
c1ccc(-n2nc3c(ccc4cnnc43)[nH]2)cc1	6	131*	33	38	149*	26*
Cc1ocnc1C(=O)Nc1ccc(Cl)cc1	4	104*	45	24	66*	25*
COC(=O)c1cc(C(=O)Nc2nnc(C3CC3)s2)cc([N+](=O)[O-])c1	0	81*	-5	-2	83*	nt
CCOc1ncccc1C(=O)Nc1ccc2c(c1)OCO2	1	110*	-2	-1	130*	32*
Cc1nn(C(=O)N2CCOCC2)c(C)c1C	1	-2	2	-1	nt	nt
Cc1ccc(-c2csc(NC(=O)CSc3nc4ccccc4o3)n2)cc1	2	10	32	10	nt	nt
CCn1c2ccccc2c2cc(NC(=O)c3cccc([N+](=O)[O-])c3C)ccc21	1	113*	4	2	87*	55*
Nc1nc(/C=C/c2ccc(F)cc2)nc(-c2ccccc2O)n1	2	109*	11	15	136*	18*
Cc1cc(C)c(OCC(=O)OCC(=O)N2CCc3ccccc3C2)c(C)c1	2	-1	-7	-4	nt	nt
Cc1nc(Cl)sc1C(=O)Nc1ccc(C(F)(F)F)cc1	1	99*	25	9	106*	nt
Cc1cc(Nc2ccc(Cl)cc2)n2nnnc2n1	-1	143*	22	3	91*	14*
Cc1sc2nc(CSc3ccc([N+](=O)[O-])c(C(F)(F)F)c3)[nH]c(=O)c2c1C	1	83*	34	15	76*	32*
COc1ccccc1NC(=O)CCCCCN1C(=O)c2cccc3cccc(c23)C1=O	-1	85*	-10	-2	-3	56*
Cc1cc2oc(C(=O)NCc3ccncc3)c(C)c2cc1C	1	89*	12	5	50*	28*
Oc1oc(-c2ccccc2)nc1/C=N/c1nccs1	2	100*	12	10	78*	nt
COc1ccc(/C=N/Nc2cc(C)nc3ccccc23)cc1	0	120*	-4	3	50*	nt
COc1ccc(S(=O)(=O)NCCc2nnc3ccc(SCC(=O)Nc4cc(C)on4)nn23)cc1	0	-1	-8	-3	nt	nt
Cc1nc(Nc2ccccc2)sc1C(=O)c1ccccc1	4	-2	35	6	nt	nt
O=C1CC(c2ccco2)CC(O)=C1C=Nc1cc(Cl)ccc1Cl (stereo unspecified)	1	5	11	5	nt	nt
COc1ccccc1NC(=O)Cn1cnc2c(cnn2-c2ccccc2)c1=O	-3	8	6	4	nt	nt
CCOc1cc(/C=N/NC(=O)c2ccccc2-n2cccc2)ccc1O	-1	8	nt	nt	nt	nt
O=[N+]([O-])c1ccc(Cl)cc1CNc1ccc(F)c(F)c1	1	106*	-4	-5	80*	20*
O=C(N/N=C/c1cc(Cl)ccc1O)c1ccccc1Br	0	12	8	4	nt	nt
Cc1ccc(-n2c(C)cc(C(=O)COC(=O)c3ccc[nH]c3=O)c2C)cc1C	-2	-2	-20	-14	nt	nt

High-throughput results (PubChem)
